Test systems include SK-MEL-2 melanoma; EKVX NSCLC; SN12C renal; UO-31 renal; TK-10 renal; ACHN renal; CAKI-1 renal; A498 renal; CCRF-CEM leukemia; MOLT-4 leukemia; SR leukemia; RPMI-8226 leukemia; OVCAR-8 ovarian; OVCAR-5 ovarian; OVCAR-4 ovarian; SK-OV-3 ovarian; IGROV1 ovarian; OVCAR-3 ovarian; HS 578T breast; NCI/ADR-RES ovarian.
Common to all, as to assay: NCI-60 one-dose screen, 48 h (100 = growth as untreated, 0 = no growth, -100 = all killed)
Common to all, as to conditions: 10 µM unless noted

Compounds without any hit were thinned out: in the full panel of roughly 83,000, 20% have a hit.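 Percent growth is the endpoint: 0 to 100 indicates growth inhibition (40 means 60% inhibition), 0 means no net growth, and negative values indicate cell death.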 Values without a mark were called inactive. Active and inactive are the calls of the source. Rule for the calls: active = growth percent below 10; inactive = the rest.

Regarding `C/C(=N\O)[C@@H]1CC[C@]2(CO)CC[C@]3(C)[C@H](CC[C@@H]4[C@@]5(C)CCCNC(C)(C)[C@@H]5CC[C@]43C)[C@@H]12`, the growth is 95.2% in the test on SK-MEL-2 melanoma; 92.7% in the test on EKVX NSCLC; 85.4% with SN12C renal; 69.3% with UO-31 renal; 109% in the test on TK-10 renal; 98.6% in the test with ACHN renal. The growth was 79.4% with CAKI-1 renal; 107% with A498 renal; 58.9% in the test with CCRF-CEM leukemia; 33.3% in the test with MOLT-4 leukemia; 12.5% with SR leukemia; 53.4% with RPMI-8226 leukemia. For the same molecule, the growth is 91.2% in the test with OVCAR-8 ovarian; 88.5% with OVCAR-5 ovarian; 77.2% in the test on OVCAR-4 ovarian; 105% in the test on SK-OV-3 ovarian; 65.2% in the test with IGROV1 ovarian; 80.3% in the test on OVCAR-3 ovarian. Further, the growth with HS 578T breast is 84.3%; in the test with NCI/ADR-RES ovarian it was 96.6%.

On to `CN(Cc1ccccc1)c1nc(Cl)c(C2CC(c3ccccc3)=NN2c2ccccc2)s1` (stereo not given), for which the growth was 78.5% in the test on SK-MEL-2 melanoma; 85.3% in the test on EKVX NSCLC; 103% in the test with SN12C renal; 81.5% in the test with UO-31 renal; 115% with TK-10 renal; 102% with ACHN renal. The growth in the test with CAKI-1 renal was 68.7%; in the test on A498 renal, 105%; in the test with CCRF-CEM leukemia, 94.3%; in the test on MOLT-4 leukemia, 97.1%; in the test on SR leukemia, 90.8%; with RPMI-8226 leukemia, 84.8%. For the same molecule, the growth was 91.5% with OVCAR-8 ovarian; 104% with OVCAR-5 ovarian; 88.5% in the test on OVCAR-4 ovarian; 85.3% in the test on SK-OV-3 ovarian; 97.2% with IGROV1 ovarian; 105% with OVCAR-3 ovarian. Moreover, the figures for the growth with HS 578T breast and in the test on NCI/ADR-RES ovarian were 103% and 98.1%, respectively.

Regarding `CC1=CC(c2ccco2)=C2C(N)=NNC2N1` (stereo not given), the growth in the test with SK-MEL-2 melanoma was 108%; with EKVX NSCLC it was 96.9%; in the test with SN12C renal it was 89.9%; in the test on UO-31 renal, 80.9%; in the test with TK-10 renal, 111%; in the test with ACHN renal, 90.8%. For the same molecule, the growth in the test with CAKI-1 renal is 82.6%; with A498 renal, 86.3%; with CCRF-CEM leukemia, 101%; in the test on MOLT-4 leukemia, 103%; in the test with SR leukemia, 94.2%; in the test with RPMI-8226 leukemia it was 106%. The growth in the test on OVCAR-8 ovarian was 97.7%; in the test on OVCAR-5 ovarian, 87.7%; in the test with OVCAR-4 ovarian, 92.6%; in the test on SK-OV-3 ovarian, 101%; in the test with IGROV1 ovarian, 86.9%; in the test on OVCAR-3 ovarian, 104%. For the same molecule, the growth in the test on HS 578T breast is 105%; in the test on NCI/ADR-RES ovarian it was 98.9%.

`O=C(Nc1cc(Cl)ccc1O)c1cccc(Nc2ccnc(C(F)(F)F)c2)c1`: the growth with SK-MEL-2 melanoma is 56.2%; with EKVX NSCLC, 9.67% (active); in the test with SN12C renal, 35%; in the test on UO-31 renal, 25.5%; in the test with TK-10 renal, 46.6%; in the test on ACHN renal it was 27.2%. Besides, the growth in the test with CAKI-1 renal was -2.35% (active); with A498 renal it was 45.3%; with CCRF-CEM leukemia, 8.35% (active); in the test on MOLT-4 leukemia, -41.2% (active); in the test on SR leukemia it was 25%; in the test with RPMI-8226 leukemia, 3.8% (active). Besides, the growth is 39.4% in the test on OVCAR-8 ovarian; 77.8% in the test on OVCAR-5 ovarian; 33.8% with OVCAR-4 ovarian; 56.4% with SK-OV-3 ovarian; 75.7% in the test with IGROV1 ovarian; 53.4% in the test on OVCAR-3 ovarian. Besides, the values for the growth in the test with HS 578T breast and in the test on NCI/ADR-RES ovarian were 60.4% and 15.2%, respectively.

Regarding `Cc1ccc(C)c(/C=C2\CN(C(=O)OC(C)(C)C)C/C(=C\c3cc(C)ccc3C)C2=O)c1`, the growth with SK-MEL-2 melanoma was 82%; in the test with EKVX NSCLC, 82.8%; in the test with SN12C renal, 31.4%; in the test on UO-31 renal, 61.1%; in the test with TK-10 renal it was 89.1%; in the test with ACHN renal, 15.5%. Moreover, the growth in the test on CAKI-1 renal is 45.2%; in the test on A498 renal, 73%; in the test on CCRF-CEM leukemia it was 4.98% (active); with MOLT-4 leukemia, 7.4% (active); in the test with SR leukemia it was 0.122% (active); in the test on RPMI-8226 leukemia, -24.4% (active). Moreover, the growth in the test with OVCAR-8 ovarian is 12.7%; in the test with OVCAR-5 ovarian, 86.1%; with OVCAR-4 ovarian it was 22%; in the test with SK-OV-3 ovarian, 87.7%; in the test on IGROV1 ovarian, 78.1%; in the test on OVCAR-3 ovarian, 13.1%. The growth in the test with HS 578T breast was 43.9%; with NCI/ADR-RES ovarian, 26.5%.

On to `CCN1C(=O)N(CC)C2C1NC(=S)N2/N=C/c1ccc(OC)cc1` (stereo not given), for which the growth in the test on SK-MEL-2 melanoma was 65%; in the test with EKVX NSCLC it was 79.6%; with SN12C renal it was 62.6%; in the test on UO-31 renal it was 51.8%; in the test on TK-10 renal it was 79.8%; in the test on ACHN renal, 64%. Also, the growth in the test with CAKI-1 renal was 32.9%; in the test on A498 renal, 29.9%; with CCRF-CEM leukemia, 52.8%; in the test with MOLT-4 leukemia, 47.7%; in the test with SR leukemia, 24.1%; in the test with RPMI-8226 leukemia, 85.4%. For the same molecule, the growth in the test on OVCAR-8 ovarian was 70.4%; with OVCAR-5 ovarian, 82.7%; with OVCAR-4 ovarian it was 81%; with SK-OV-3 ovarian it was 57%; in the test on IGROV1 ovarian it was 44.9%; in the test with OVCAR-3 ovarian, 17.1%. In addition, the growth in the test on HS 578T breast was 47.5%; in the test with NCI/ADR-RES ovarian, 57.4%.

On to `N#C/C(=C\c1cn(Cc2ccccc2)c2ccccc12)C(=O)Nc1ncc(Cc2ccccc2Cl)s1`, for which the growth with SK-MEL-2 melanoma is 35.9%; with EKVX NSCLC, 28.7%; in the test with SN12C renal it was 18.1%; with UO-31 renal, -34.3% (active); in the test with TK-10 renal, 6.29% (active); in the test on ACHN renal, -58.4% (active). Further, the growth is -11.4% (active) in the test with CAKI-1 renal; -13.3% (active) in the test with A498 renal; 37% in the test on CCRF-CEM leukemia; 61% with MOLT-4 leukemia; 8.65% (active) with SR leukemia; 67.6% in the test on RPMI-8226 leukemia. Also, the growth was 6.09% (active) in the test on OVCAR-8 ovarian; -2.57% (active) with OVCAR-5 ovarian; -74.6% (active) in the test on OVCAR-4 ovarian; 9.54% (active) in the test with SK-OV-3 ovarian; 9.54% (active) with IGROV1 ovarian; -19.1% (active) with OVCAR-3 ovarian. The growth with HS 578T breast was 21.7%; in the test on NCI/ADR-RES ovarian, 15%.

Turning to `CN(C)CCCC1(c2ccc(F)cc2)OCc2cc(-c3ccc4cc[nH]c4c3)ccc21` (stereo not given), the growth was 87.6% in the test with SK-MEL-2 melanoma; 61.6% in the test on EKVX NSCLC; 58.6% in the test on SN12C renal; 30.2% in the test on UO-31 renal; 92.9% in the test on TK-10 renal; 36.2% in the test on ACHN renal. The growth in the test with CAKI-1 renal was 30.4%; in the test with A498 renal, 81.5%; with CCRF-CEM leukemia, 33.2%; in the test with MOLT-4 leukemia, -8.83% (active); in the test on SR leukemia, -2.82% (active); with RPMI-8226 leukemia, 36.7%. The growth in the test on OVCAR-8 ovarian is 57.9%; in the test on OVCAR-5 ovarian, 84.4%; with OVCAR-4 ovarian it was 44.4%; in the test with SK-OV-3 ovarian, 90.2%; in the test on IGROV1 ovarian, 23%; in the test on OVCAR-3 ovarian, 45.6%. For the same molecule, the growth in the test on HS 578T breast was 54.6%; with NCI/ADR-RES ovarian, 56.8%.

These data come from PubChem BioAssay (NCI).
